35 compounds from the supplement of paper PMC4723716 can be followed below.

The subject of the experiment is Plasmodium falciparum NF54 stage V gametocytes. The experiment in a line: viability index relative to DMSO control (fraction); higher = less gametocyte killing. As to conditions: 2.5 µM, incubation time: 72 h. The protocol:
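Broad DOS informer set and blood-stage-active DOS compounds screened in duplicate at 2.5 µM against P. falciparum NF54 stage V gametocytes with the serum-free one-step SaLSSA (1536-well): 72 h at 37 °C under low oxygen, then saponin lysis and MitoTracker Red CMXRos staining, with high-content imaging. Viability index = viable-object count divided by the plate mean of DMSO wells (0 = killed, about 1 = inactive).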

The mark [1] stands for this setting: library set: Broad Institute DOS.
Setting [2] is: library set: Broad Institute Blood Stage.

± gives the uncertainty stated by the source. The full ranking holds about 9,900 compounds; the median of “viability index relative to DMSO control” is about 1, and the lowest 2% start at about 0.85. The entries come from a sample that favours the lowest values as a whole.

`O=C(C1CCC1)N1C[C@@H]2N[C@H](C1)[C@H]2c1ccc(/C=C/c2ccccc2)cc1` displayed a viability index under setting [1] of 1.02 ± 0.042.
Still for that read-out and setting: the figure for `CN1C(=O)c2cc(NC(=O)c3cnccn3)ccc2OC[C@H]2O[C@H](CC(=O)NCC3CCCCC3)CC[C@@H]21` is 0.959 ± 0.028.
With `C[C@H](CO)N1C[C@H](C)[C@H](CN(C)C(=O)c2ccccc2)Oc2ncc(C#Cc3ccccc3)cc2C1=O`, the viability index under setting [1] was found to be 0.829 ± 0.086.
Under setting [2], `COc1ccc2c3c([C@H](CO)N(Cc4ccc5OCOc5c4)C[C@]33CN(C3)C(=O)c3ccc4OCOc4c3)n(C)c2c1` displayed a viability index of 0.435 ± 0.088.
Same read-out and setting: the figure for `COc1cccc(C#Cc2ccc([C@H]3[C@@H](CO)N4C(=O)CN(C(=O)Cc5ccccc5)C[C@H]34)cc2)c1` is 0.778 ± 0.047.
`O=C(C1CCOCC1)N1CC(=O)N2[C@H](C1)[C@H](c1ccc(C#CCc3ccccc3)cc1)[C@@H]2CO` returned a viability index under setting [1] of 1.09 ± 0.14.
The same measure, in the same setting: in the case of `CN(C)C(=O)c1cccc(-c2ccc3c(c2)[C@@H]2[C@@H](CCN2C(=O)Cc2ccccc2)[C@@H](CO)N3)c1` it was 1.04 ± 0.025.
The same measure, in the same setting: in the case of `CCS(=O)(=O)Nc1ccc2c(c1)C(=O)N(C)[C@@H]1CC[C@H](CC(=O)NCc3ccc(OC)cc3)O[C@H]1CO2` it was 1.01 ± 0.078; in that of `COc1cccc(C#Cc2ccc([C@@H]3[C@H](CO)N4C(=O)CN(C(=O)Cc5cccnc5)C[C@@H]34)cc2)c1`, 0.904 ± 0.094; in that of `O=C(C[C@@H]1CC[C@@H](NS(=O)(=O)c2ccc(F)cc2)[C@H](CO)O1)N1CCN(c2ccccc2)CC1`, 1.05 ± 0.087.
Same read-out and setting: the figure for `O=C(C[C@@H]1CC[C@H]2[C@@H](COC[C@@H](O)CN2C(=O)c2ccccc2F)O1)NCc1ccc(Cl)c(Cl)c1` is 1.09 ± 0.036; for `CO[C@H](CN(C)S(=O)(=O)c1ccc(C)cc1)[C@H](C)CN(C(=O)Nc1ccccc1F)[C@@H](C)CO` it is 0.986 ± 0.025; for `CCCNC(=O)N1[C@H](C#N)[C@@H](c2ccc(C#Cc3cccc(F)c3)cc2)[C@@H]1CO` it is 0.981 ± 0.013.
Consider `OC[C@@H]1[C@H](c2ccc(-c3ccc(F)cc3)cc2)[C@H](CNC2CCCC2)N1CCC(F)(F)F`, for which the viability index under setting [1] came out at 0.837 ± 0.1.
The same measure, in the same setting: the figure for `CC(C)(C)[S@@](=O)N1Cc2cc(C(=O)NC3CCC3)nc(-c3cccc(-c4ccccc4F)c3)c2[C@H]1CCO` is 1.02 ± 0.012; for `C[C@@H]1CN([C@H](C)CO)C(=O)c2cc(NC(=O)C3CCCCC3)ccc2O[C@@H](C)CCCCO[C@H]1CN(C)C(=O)CCC(F)(F)F` it is 1.05 ± 0.096; for `O=C(C[C@@H]1C=C[C@@H](NC(=O)Nc2ccc3c(c2)OCO3)[C@@H](CO)O1)NCCCN1CCOCC1` it is 1.02 ± 0.075.
The same measure, in the same setting: the figure for `C/C=C/c1ccc([C@@H]2[C@H](CO)N3CCCCN(S(=O)(=O)c4ccc(OC)cc4)C[C@@H]23)cc1` is 1.03 ± 0.014; for `C[C@H](CO)N1C[C@H](C)[C@@H](CN(C)C(=O)Nc2ccc3c(c2)OCO3)Oc2c(NC(=O)c3nc4ccccc4s3)cccc2C1=O` it is 1.01 ± 0.041; for `C[C@@H]1CN([C@H](C)CO)C(=O)c2cc(NC(=O)C3CCCCC3)ccc2O[C@@H](C)CCCCO[C@@H]1CN(C)C(=O)CCC(F)(F)F` it is 0.817 ± 0.26.
Still for that read-out and setting: in the case of `CN1C(=O)c2cc(NC(=O)Nc3ccc(Cl)cc3)ccc2OC[C@@H]2O[C@H](CC(=O)NCCN3CCCCC3)CC[C@H]21` it was 0.955 ± 0.11; in that of `N#C[C@H]1[C@H](c2ccc(C#Cc3ccccc3F)cc2)[C@@H](CO)N1C(=O)c1cccnc1`, 1.02 ± 0.033.
`CCS(=O)(=O)N1C[C@@]2(C1)CN(CC1CCOCC1)[C@H](CO)c1c2c2ccc(OC)cc2n1C` had a viability index under setting [1] of 0.985 ± 0.037.
Same read-out and setting: the figure for `Cc1cccc(-c2ccc([C@H]3[C@H]4CN(S(=O)(=O)c5ccccc5F)CCCCN4[C@H]3CO)cc2)c1` is 0.973 ± 0.094.
The same measure, in the same setting: the figure for `CN(C)C(=O)c1ccc(-c2ccc([C@@H]3[C@@H]4CN(Cc5ccc6c(c5)OCO6)C[C@H]3N4)cc2)cc1` is 1.05 ± 0.098; for `C[C@@H]1CN([C@H](C)CO)C(=O)c2ccccc2-c2ccccc2CO[C@@H]1CN(C)C(=O)c1cc(Cl)cc(Cl)c1` it is 0.8517 ± 0.003.
On the same count and under the same terms, in the case of `O=C(Nc1cc(F)ccc1F)N1CCCCN2[C@H](CO)[C@H](c3ccc(C4=CCCCC4)cc3)[C@H]2C1` it was 0.686 ± 0.018; in that of `O=C(Nc1ccc(C(F)(F)F)cc1)N[C@@H]1C=C[C@@H](CC(=O)N2CCCCC2)O[C@H]1CO`, 1.111 ± 0.008.
As to `O=C(NCC[C@H]1CC[C@@H](NC(=O)c2ccncc2)[C@H](CO)O1)Nc1ccc(Cl)cc1`, the viability index under setting [1] was 1.17 ± 0.023.
Same read-out and setting: the figure for `C[C@H](CO)N1C[C@H](C)[C@@H](CN(C)C(=O)c2ccccc2)Oc2ncc(C#Cc3ccccc3)cc2C1=O` is 0.963 ± 0.029; for `N#C[C@@H]1[C@H](c2ccccc2-c2cccc(F)c2)[C@@H](CO)N1C(=O)c1cccnc1` it is 1.09 ± 0.063; for `COc1cccc(C#Cc2ccc([C@H]3[C@@H](CO)N4C(=O)CN(C(=O)Cc5cccnc5)C[C@H]34)cc2)c1` it is 0.804 ± 0.11.
The same measure, in the same setting: the figure for `COCc1cn(CC[C@H]2CC[C@H](NC(=O)Nc3c(C)noc3C)[C@@H](CO)O2)nn1` is 0.927 ± 0.067; for `O=C(C[C@H]1C[C@H]2c3cc(NC(=O)C4CCOCC4)ccc3O[C@H]2[C@H](CO)O1)NCc1cccnc1` it is 1.086 ± 0.0019.
Consider `C[C@H]1CN([C@@H](C)CO)C(=O)c2ccccc2-c2ccccc2CO[C@@H]1CN(C)Cc1ccccc1C(F)(F)F`, for which the viability index under setting [1] was determined as 0.843 ± 0.028.
